From PubChem
Rows were chosen to be rich in hits. Some 16% of all compounds tested hit in one or more screens of this group.
TDP1 inh = qHTS Assay for Inhibitors of Tyrosyl-DNA Phosphodiesterase (TDP1) | Tyrosyl-DNA phosphodiesterase 1 (Homo sapiens), Q9NUW8 | recombinant TDP1, AlphaScreen DNA substrate cleavage | Potency, µM (doses to about 130 µM), actives largely listed as inhibitors | 350,000 tested, 0.28% active; note: nearly all actives have a fitted effect of over 40% in size
Target sequence (Q9NUW8 whole entry, looked up): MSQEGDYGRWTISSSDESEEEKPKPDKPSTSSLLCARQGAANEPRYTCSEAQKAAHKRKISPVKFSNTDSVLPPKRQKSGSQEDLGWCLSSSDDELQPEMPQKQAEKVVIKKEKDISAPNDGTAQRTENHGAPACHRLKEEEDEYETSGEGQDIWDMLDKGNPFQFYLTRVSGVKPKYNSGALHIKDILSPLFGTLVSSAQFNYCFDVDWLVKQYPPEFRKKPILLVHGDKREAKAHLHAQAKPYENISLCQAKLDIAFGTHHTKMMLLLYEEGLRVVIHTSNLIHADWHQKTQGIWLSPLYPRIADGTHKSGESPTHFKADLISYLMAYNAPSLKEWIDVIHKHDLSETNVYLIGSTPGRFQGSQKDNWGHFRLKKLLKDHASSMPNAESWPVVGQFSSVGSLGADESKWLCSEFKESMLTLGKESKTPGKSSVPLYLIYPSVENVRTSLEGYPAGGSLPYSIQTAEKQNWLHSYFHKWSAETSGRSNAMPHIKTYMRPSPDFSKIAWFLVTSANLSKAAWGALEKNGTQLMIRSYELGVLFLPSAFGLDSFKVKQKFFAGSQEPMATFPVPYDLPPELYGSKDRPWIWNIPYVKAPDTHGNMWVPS
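Recombinant E. coli-expressed Tdp1 (1 nM) preincubated with compound 15 min at RT, then 5'-biotin/3'-phosphotyrosine-FITC DNA substrate (15 nM) added for 5 min. AlphaScreen beads (10 ug/ml) added, 10 min RT; tyrosine-FITC cleavage read as signal loss.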
uPA generation = qHTS for Inhibitors of Cell Surface uPA Generation; cell surface uPA generation assay, qHTS; Potency, µM (series often up to 38.3 µM), usual class: inhibitors; 330,000 tested, 0.31% active; AID 540303, 2011; active = well fitted inhibition curve with a large enough effect; inconclusive = small, poorly fitted or top-dose-only effect; inactive = no such curve, though single readings can be large or run the other way; tested in mouse RAW 264.7 cells; note: nearly all actives have a fitted effect of over 55% in size
TDP1 cell CPT = qHTS for Inhibitors of human tyrosyl-DNA phosphodiesterase 1 (TDP1): qHTS in cells in presence of CPT | Potency, µM (top dose mostly 46.2 µM), most hits filed as inhibitors | 420,000 tested, 12% active | AID 686979, 2013 | chicken DT40 Tdp1-/-;hTDP1 cells + 20 nM CPT, ATP luminescence, 48 h; note: nearly all actives have a fitted effect of over 55% in size
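Chicken DT40 Tdp1-/- cells complemented with human TDP1, 400 cells/well, exposed to compounds plus 20 nM camptothecin for at least 48 h at 37 C; viability read as ATP content by CellTiter-Glo luminescence.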
DT40 TDP1 no CPT = qHTS for Inhibitors of human tyrosyl-DNA phosphodiesterase 1 (TDP1): qHTS in cells in absence of CPT; DT40 Tdp1-/- hTDP1 cells, no CPT, ATP luminescence, 48 h; Potency, µM (doses to about 46.2 µM), actives largely listed as inhibitors; 420,000 tested, 15% active; note: nearly all actives have a fitted effect of over 55% in size
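Growth of hTDP1-complemented DT40 Tdp1-knockout cells is measured by ATP luminescence after at least 48 hr compound exposure at 37 °C, with DMSO substituting for the 20 nM CPT used in the parallel screen.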
miR-21 reporter = qHTS Assay for Modulators of miRNAs and/orActivators of miR-21 | AID 2288, 2010 | HeLa miR-21 FLuc reporter, luciferase, 48 h | Potency, µM (series often up to 38.3 µM), usual class: activators | 340,000 tested, under 10 active;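 note: miR-21 action dims this reporter so a rising signal means less miR-21 action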
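HeLa miR-21-FLuc reporter line, endogenous miR-21; 2000 cells/well in DMEM/10% FBS; compound titration up to ~40uM final, 48 h, 37 degree Celsius; luciferase detection reagent, 15 min lysis, CCD luminescence.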
Large screens that a line does not name were inactive. Unless noted, calls come from the whole dose curve; as a rule, active = well fitted curve in the direction sought with a large enough effect; inconclusive = small, poorly fitted or top-dose-only effect, or another doubt; inactive = no such curve, though single readings can be large; an effect the other way counts as inactive or inconclusive.

CCOc1ccc(C(Nc2cccnc2)c2cc(Cl)c3cccnc3c2O)cc1 (configuration not stated)	TDP1 cell CPT inconclusive, DT40 TDP1 no CPT 15µM
Cc1cccc(C)c1OCc1cc(C(=O)N(C)CCc2ccccn2)no1	TDP1 cell CPT inconclusive, DT40 TDP1 no CPT inconclusive
Cc1cccc(C)c1Nc1c(-c2ccccn2)nc2c(C)cccn12	TDP1 cell CPT 16µM, DT40 TDP1 no CPT 26µM, miR-21 reporter inconclusive (no result: uPA generation)
Cc1cc(NC(=O)CSc2ncn[nH]2)no1	none
O=C(NC1CCCCC1)N1CCN(C(c2ccccc2)c2ccccc2)CC1	TDP1 cell CPT 10.3µM, DT40 TDP1 no CPT 16.4µM
COc1ccc(NS(=O)(=O)c2cccc(NC(=O)C3=NN(c4ccccc4)C(=O)CC3)c2)cc1	TDP1 cell CPT inconclusive, DT40 TDP1 no CPT 15µM
COc1cc(O)c(C(CC(=O)N2CCCCC2)c2ccc3c(c2)OCO3)c(OC)c1 (configuration not stated)	DT40 TDP1 no CPT inconclusive
N#Cc1c(N)sc2c1CCN(CCc1ccccc1)C2	TDP1 cell CPT 18µM, DT40 TDP1 no CPT inconclusive
NS(=O)(=O)c1ccc(CCNC(=O)C2CCN(c3ncnc4c3nc3n4CCCCC3)CC2)cc1	none
NC(=O)CC(NC(=O)Cc1ccc(Br)cc1)c1ccc(NCc2ccc(F)c(F)c2)c([N+](=O)[O-])c1 (configuration not stated)	uPA generation inconclusive, TDP1 cell CPT 16.4µM, DT40 TDP1 no CPT inconclusive
C(=N/Nc1nc(-c2ccccc2)cc(-c2ccccc2)n1)/c1cccnc1	TDP1 cell CPT inconclusive, DT40 TDP1 no CPT 16.4µM
N#CCOc1coc(CN2CCN(c3ccccc3)CC2)cc1=O	none
COc1ccc(NC(=O)c2cnc(SC)n2-c2ccc(F)cc2)c(OC)c1	DT40 TDP1 no CPT inconclusive
CN1CCC(=C2c3ccccc3CCc3cccnc32)CC1	none (no result: TDP1 inh, uPA generation, miR-21 reporter)
CSc1ccc(CN2CCC(CO)(Cc3ccc(Cl)cc3)CC2)cc1	TDP1 cell CPT inconclusive, DT40 TDP1 no CPT 18µM
COc1ccccc1/C=C/C(=O)OCC(=O)NCc1ccco1	TDP1 cell CPT 18µM, DT40 TDP1 no CPT inconclusive
CC(Nc1cccc2ccccc12)C(=O)N/N=C/c1ccccn1 (configuration not stated)	TDP1 cell CPT 25.9µM, DT40 TDP1 no CPT 20.6µM
CC(C)CCNC(=O)CN(Cc1ccco1)C(=O)c1snc(C(N)=O)c1N	none
CNc1nc(Nc2ccc(C(=O)OC)cc2)c2sccc2n1	TDP1 cell CPT 13µM, DT40 TDP1 no CPT 14.6µM (no result: TDP1 inh, uPA generation, miR-21 reporter)
CC(=O)Nc1ccc(S(=O)(=O)Nc2ccc(C)c(C)c2)cc1	none (no result: uPA generation, TDP1 cell CPT, DT40 TDP1 no CPT, miR-21 reporter)
CCOc1ccc(CN(C)C(=O)c2ccc(NS(=O)(=O)c3ccc4[nH]c(=O)[nH]c4c3)cc2)cc1	none (no result: miR-21 reporter)
O=C(NCC(c1cccnc1)N1CCN(c2ccc(F)cc2)CC1)C1CCCCC1 (configuration not stated)	TDP1 cell CPT inconclusive, DT40 TDP1 no CPT inconclusive
C/C(=N\NC(=O)c1[nH]c2c([N+](=O)[O-])cc(C)cc2c1-c1ccccc1)c1cccnc1	TDP1 cell CPT 25.9µM, DT40 TDP1 no CPT 14.6µM
CCCCCOC(=O)NC1CCS(=O)(=O)C1 (configuration not stated)	none
NS(=O)(=O)c1ccc(CCNC(=O)/C=C/c2ccc([N+](=O)[O-])cc2)cc1	TDP1 cell CPT inconclusive, DT40 TDP1 no CPT 15µM
CC1Sc2ccc(C(=O)N(CCc3ccccc3)Cc3ccccc3)cc2NC1=O (configuration not stated)	TDP1 cell CPT 21µM, DT40 TDP1 no CPT inconclusive (no result: TDP1 inh, uPA generation, miR-21 reporter)
CC(C)(C)C(=O)Nc1cccc(C(=O)OCc2cc(=O)n3nc(C4CCCCC4)sc3n2)c1	none (no result: uPA generation)
COc1ccc2c(CC(=O)OCC(=O)Nc3sc4c(c3C#N)CCC(C)C4)coc2c1 (configuration not stated)	none
Cc1ccc(Cl)cc1NC(=O)C(=O)NCC(c1cccnc1)N1CCc2ccccc21 (configuration not stated)	TDP1 cell CPT 13µM, DT40 TDP1 no CPT 13µM (no result: uPA generation)
COc1ccc(CN(C)C(=O)/C=C/c2ccc(S(=O)(=O)N3CCOCC3)cc2)cc1F	TDP1 cell CPT 16.4µM, DT40 TDP1 no CPT 20.6µM (no result: miR-21 reporter)
